PubChem BioAssay AID652054 (National Center for Advancing Translational Sciences (NCATS), 2013)
Screen size: about 360,000 compounds; about 9,100 (2.5%) were called active. Another 4% or so got no clear call; they are omitted. Rule as the data show it: active = max response below about -50%; inconclusive = no clear call, values can overlap the other calls; inactive = above that. The list comes from a sample in which actives are over-represented; it also holds similar structures and randomly drawn compounds.

Target: D(3) dopamine receptor (Homo sapiens) (UniProt P35462)
Sequence (P35462 whole entry, looked up): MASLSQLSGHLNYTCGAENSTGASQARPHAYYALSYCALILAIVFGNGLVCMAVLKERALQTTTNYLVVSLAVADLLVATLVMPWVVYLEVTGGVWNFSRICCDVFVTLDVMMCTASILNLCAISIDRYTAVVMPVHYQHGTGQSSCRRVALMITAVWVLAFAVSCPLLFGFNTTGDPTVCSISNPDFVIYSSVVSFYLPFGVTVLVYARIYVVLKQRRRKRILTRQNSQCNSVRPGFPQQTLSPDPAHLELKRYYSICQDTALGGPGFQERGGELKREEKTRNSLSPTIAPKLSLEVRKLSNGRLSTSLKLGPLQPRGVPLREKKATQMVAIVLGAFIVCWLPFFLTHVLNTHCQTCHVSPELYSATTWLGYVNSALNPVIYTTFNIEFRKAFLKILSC
Assay: qHTS of D3 Dopamine Receptor Antagonist: qHTS
Settings: D3R cells, DiscoveRx beta-arrestin luminescence, antagonist mode; hits give low values
Summary of the method: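 Cells plated overnight at 1500 cells/well, then exposed to library compounds with dopamine controls for 90 minutes at 37 degrees C. DiscoveRx reagent added for 30–60 minutes at room temperature; luminescence read, quantitative HTS format.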
% is scaled to controls: 0 for no effect and ±100 for the full control effect.

Max response, negative = inhibition, active:
COc1ccc([C@H]2CC(=O)C=C(c3ccc(C)cc3)C2)cc1 -60.5%, CN1CCN(CCCCOc2cccc3ccccc23)CC1 -59%, OC(COc1ccccc1)CN1CCN(c2cccc(Cl)c2)CC1 (centres undefined) -51.8%, O=C(CCl)Nc1ccc(Sc2ccc(NC(=O)CCl)cc2)cc1 -60.1%, CCn1c(O)c(N=NC2=NC(=O)CS2)c2cc(C)ccc21 -90.2%, Cc1cccc(CS(=O)(=O)c2ncc(Cl)c(C(=O)Nc3ccc(F)cc3)n2)c1 -105%, N/C(=N\OC(=O)Nc1ccccc1)c1ccno1 -63.2%, COc1ccc(OCCCCN2CCC(C)CC2)cc1 -66.8%, O=[N+]([O-])c1ccccc1/C=C/CN1CCCC(CO)C1 (centres undefined) -76%, COC(=O)C(NC(=O)c1ccc(OC)cc1)(Nc1ncc(S(=O)(=O)c2ccc([N+](=O)[O-])cc2)s1)C(F)(F)F (centres undefined) -81.6%, C=C(C)C(=O)O[C@H]1C/C(C)=C\C(=O)/C=C(\C)[C@H](O)[C@@H]2OC(=O)C(=C)[C@@H]21 -61.4%, COc1ccccc1C(c1nnnn1C(C)(C)C)N1CCN(Cc2ccccc2)CC1 (centres undefined) -90.6%, c1ccc(CCC2=NCCn3cccc32)cc1 -55.5%, COc1ccc(CS(=O)/C(Cl)=C(/Cl)C(=O)Nc2ccc(OC)nc2)cc1 (centres undefined) -91.9%, CC(C)c1cc(C(=O)N/N=C/c2ccoc2)c(O)c(C(C)C)c1 -60.7%, CCN(CC)c1ccc(/C=N/Nc2nc(C)cc(C)n2)c(O)c1 -81.5%, O=C(NCc1nnc(SCC(=O)N2CCC(Cc3ccccc3)CC2)o1)c1ccco1 -56.2%, OC(COCC1COc2ccccc2O1)CN1CCN(c2ccc(F)cc2)CC1 (centres undefined) -58.5%, Clc1cccc(-c2nc3nc4ccccc4nc3n2Cc2ccco2)c1 -72.7%, CCOc1cc(CNCc2ccccn2)ccc1OCC(=O)NC(C)(C)C -58.7%, Cc1nnc(SCC(=O)N/N=C/c2cn(-c3ccccc3)nc2-c2ccc(F)cc2)n1-c1ccccc1 -52.1%

Max response, negative = inhibition, inactive:
O=C(c1cc(C2CCCCN2S(=O)(=O)c2ccccc2)on1)N1CCOCC1 (centres undefined) 44.2%, O=C1NC[C@@H](CCCCN2CCN(CCc3ccc(O)cc3)C(=O)C2=O)N(CC2CCCCC2)C1=O 0%, CCn1c(O)c(N=NC(=O)c2cccc(S(=O)(=O)N3CCCCC3)c2)c2ccccc21 6.1%, O=[N+]([O-])c1ccc(CN2CC(N3CCC(c4ccccc4)CC3)CS2(=O)=O)cc1 (centres undefined) -23.6%, Cc1cccc(-c2cnc(C(O)c3cc(C)cc(C)c3)[nH]2)c1 (centres undefined) 0%, CC(=O)c1ccc(OCC(=O)N(C)C2CCS(=O)(=O)C2)cc1 (centres undefined) -0.617%, CCCS(=O)(=O)NC(=O)C1(C)CCCN(C(=O)c2cccs2)C1 (centres undefined) -7.3%, CCOC(=O)[C@]12CCCC=C1N(Cc1ccc(Cl)cc1Cl)C(=O)[C@H](CC(=O)N1CCCCC1)C2 -25.8%, O=S(=O)(Nc1ccccc1Cl)c1cccc2nsnc12 -8.87%, COc1ccc(CC(N)c2csc(NC(=O)Nc3ccc(C(C)C)cc3)n2)cc1 (centres undefined) -12.1%, CC(=O)Nc1ccc(NC(=O)CCCNC(=O)c2ccc(Cl)cc2)cc1 -16.5%, Cc1cc(C)c2nc(N(CCN(C)C)C(=O)/C=C/c3cccs3)sc2c1 -2.22%, O=C(NCc1cccnc1)c1cc(C2CCCCN2C(=O)CCc2ccccc2)on1 (centres undefined) -10.2%, CC1(C)Cc2ccccc2/C(=C/C(=O)c2ccccc2)N1 3.22%, CCOC(=O)[C@]12CCCC=C1N(CCC1=CCCCC1)C(=O)[C@H](CC(=O)NCCCCc1ccccc1)C2 -12.8%, COC(=O)C[C@H]1C=C[C@@H](NS(=O)(=O)c2ccc(C)cc2)[C@@H](CO)O1 14.9%, CC(=O)Nc1cc(-c2ccc(N3CCN(C)CC3)cc2)cn2c(-c3ccc(F)cc3)cnc12 -13.9%, Clc1ccccc1-c1cc(COc2ccc3ccccc3c2)no1 -0.665%, O=S(=O)(c1ccc(Cl)cc1)c1nc(-c2ccccc2F)oc1NCCN1CCOCC1 -10.5%, O[C@H]1CN(Cc2cccs2)[C@@H](c2ccc(Cl)cc2)C[C@@H]1n1cc(C2CC2)nn1 8.97%, Cc1cc(C)n(-c2nnc(N3CCN(c4ccccc4)CC3)nn2)n1 -8.33%, CCOC(=O)c1c(NC(=O)COC(=O)c2ccc(S(=O)(=O)C(F)F)cc2)sc(C(=O)N(C)C)c1C 13%, CCOc1ccccc1NC(=O)CCN1CCN(S(=O)(=O)c2ccc(OC)cc2)CC1 38.4%, CC(=O)N1CCN(Cc2cc(=O)oc3cc(C)ccc23)CC1 10.4%, CCOc1ccc(CC(=O)NC2CCN(Cc3ccccc3)CC2)cc1 -12.8%, COc1ccc(S(=O)(=O)NC(=O)C2(C)CCN2C(=O)COc2ccc(Cl)cc2)cc1 (centres undefined) -5.73%, COc1ccc2c(-c3ccccc3)cc(SCC(=O)N(C)C3CCS(=O)(=O)C3)nc2c1 (centres undefined) 0.687%, CCCNC(=O)c1cc(C2CCCCN2S(=O)(=O)c2ccc(C#N)cc2)on1 (centres undefined) 15.7%, Cc1ccc(-c2nc(CS(=O)(=O)CC(=O)NCc3ccc4c(c3)OCO4)c(C)o2)cc1 -2.53%, Cc1ccc(C)c(C(O)c2ncc(-c3cccc4ccccc34)[nH]2)c1 (centres undefined) -3.53%, C[C@H](O)[C@@H]1C(=O)N2CCc3c([nH]c4ccccc34)[C@@H]2C[C@@H]1N(C)C(=O)Nc1ccc(F)cc1 -19.9%, O=C(Nc1ccc(C(=O)O)cc1)/C(=C/c1ccc([N+](=O)[O-])cc1)NC(=O)c1ccccc1 -12.4%, COc1cc(C(=O)NCC(c2ccco2)N2CCCC2)ccc1OCc1ccccc1 (centres undefined) 4.86%, CC(C)c1cccc(C(C)C)c1Nc1cn[nH]c1 157%, O=C(NCc1ccccc1)C(c1ccc(F)cc1)N1CCN(C(=O)C2CCCO2)CC1 (centres undefined) 29.8%, CN(C)C(CNC(=O)Cc1ccc([N+](=O)[O-])cc1)c1ccccc1 (centres undefined) -19%, O=C1NC[C@H](Cc2ccc(O)cc2)N(C[C@@H]2CCCN2C[C@H](Cc2ccccc2)N2C[C@H](Cc3ccccc3)N(CC3CCCCC3)C(=O)C2=O)C1=O 8.41%, COc1ccc(OC)c(NC(=O)c2cc(-c3cc(F)ccc3OCC3CCCO3)n[nH]2)c1 (centres undefined) 8.86%, NC(=O)c1ccc(CN2CCC(Cc3ccccc3)CC2)cc1 -23.1%, CC(C)Oc1cc(F)ccc1-c1cc(C(=O)Nc2ccc(F)cc2)[nH]n1 -13.9%, COC(=O)[C@@]1(Cc2ccc(OC)cc2)[C@H]2c3cc(C(=O)N4CCCC4)n(Cc4ccc(OC(F)(F)F)cc4)c3C[C@H]2CN1C(=O)c1ccccc1 20.3%, O=C(c1ncn2c1c(=O)[nH]c1ccccc12)N1CCc2ccccc2C1 1.07%, CCOCCCNCc1cc(Br)ccc1OCC 4.27%, COc1ccc(S(=O)(=O)N2CCCCC2)cc1C(=O)NC1CCS(=O)(=O)C1 (centres undefined) 22%, CC(=O)c1c(C)[nH]c(C(=O)NCCCN2CCCC2)c1C 11.6%, CCc1nc2c(OCCOc3ccccc3)cccn2c1N(C)C(=O)c1cccs1 -19.8%, CCOC(=O)C1CCN(C(=O)Nc2ccc(Cl)cc2)CC1 0%, Cc1ccc(S(=O)(=O)NC(=O)N2CCCC(C)(C)C2)cc1 2.79%, Cc1ccccc1OCC(=O)Nc1ccc(N2CCN(C(=O)C(C)C)CC2)c(Cl)c1 26.3%, N#Cc1ccsc1NC(=O)CN1CCCCC1 -12%, C[C@H]1Cn2cnc(C(=O)N[C@@H](Cc3c[nH]c4ccccc34)C(=O)OC(C)(C)C)c2C(=O)N1 5.11%, c1cc(-c2ccc3[nH]ccc3c2)n2ccnc2c1 0%, Cc1ccc(-c2c(N)nc3ncccn23)cc1 1.01%, CCc1ccc(-c2nnn(Cc3nc4ccccc4s3)n2)cc1 12.9%, COc1ccc(CCNS(=O)(=O)c2cccc([N+](=O)[O-])c2)cc1 -20.3%, COc1ccc(C(NC(=O)C2CCN(CCCc3ccccc3)CC2)c2cccs2)cc1 (centres undefined) -15.9%, CC1(C(=O)NS(=O)(=O)c2cccc(F)c2)CCN1C(=O)Cc1ccc(Cl)cc1Cl (centres undefined) -11%, CC1=C(C(=O)N2CCOCC2)CC(CC(=O)NCc2cccc3ccccc23)C(=O)N1CCC1=CCCCC1 (centres undefined) -26.6%, Cc1ccc2cc(/C=N/Nc3ccc(C(=O)O)cc3)c(Cl)nc2c1 13.3%, O=C(CC1NCCNC1=O)Nc1cc(Cl)cc(Cl)c1 (centres undefined) 20.6%, CC1(C(=O)NS(=O)(=O)Cc2cccc(Cl)c2)CCN1C(=O)Cc1ccc(Cl)cc1Cl (centres undefined) 5.64%, CC1(C(=O)NCc2ccccc2)CSCC(=O)N1CCCN1CCOCC1 (centres undefined) 2.3%, CC(O)(c1cccc(F)c1)c1nc(-c2ccc3c(c2)OCO3)cs1 (centres undefined) -22.4%, O=C(NCc1ccccc1)C1c2ccccc2OCC(=O)N1CCCN1CCOCC1 (centres undefined) 0.216%, CCc1nnc(NC(=O)CCC(=O)NCc2ccccc2OC)s1 14.9%, Cc1cc(NC(=O)CSCc2nc(-c3cccc(Cl)c3)oc2C)no1 -28.8%, CC1(C(=O)Nc2cccc3cccnc23)CCN1C(=O)CCC1CCCC1 (centres undefined) 0%, CCCNC(=O)C1(C)CCCN(Cc2c(C)nn(-c3ccccc3)c2C)C1 (centres undefined) 19.2%, Cc1cc(C)n(CC(O)CN(c2ccccc2)S(=O)(=O)c2ccc3ccccc3c2)n1 (centres undefined) 10.5%, COc1ccc(S(=O)(=O)NC(=O)C2(C)CCN2C(=O)c2ccccc2CCc2ccccc2)cc1 (centres undefined) -6.13%, O=C1CC[C@@H](C(=O)N2CSC[C@@H]2C(=O)Nc2ccc(C(F)(F)F)cc2)N1 -3.96%, CCn1c(-c2ccncc2)n[nH]c1=S 0.921%, Cc1ccc(S(=O)(=O)N[C@H](CO)C(C)C)cc1 -14.1%
